Screening data as filed in PubChem.
hNpr1 antagonist = Natriuretic polypeptide receptor (hNpr1) antagonism - Primary qHTS. Atrial natriuretic peptide receptor 1 (Homo sapiens), P16066. HEK293 hNpr1 GloSensor cGMP, ANP-stimulated luminescence. Potency, µM (titrated, usually from 46.3 µM), without a hit: at the top dose activity change, negative = inhibition, usual class: inhibitors. actives 1.6% (n = 76,000); calls by dose curve; note: nearly all actives have a fitted effect of over 60% in size
Target sequence (P16066 whole entry, looked up): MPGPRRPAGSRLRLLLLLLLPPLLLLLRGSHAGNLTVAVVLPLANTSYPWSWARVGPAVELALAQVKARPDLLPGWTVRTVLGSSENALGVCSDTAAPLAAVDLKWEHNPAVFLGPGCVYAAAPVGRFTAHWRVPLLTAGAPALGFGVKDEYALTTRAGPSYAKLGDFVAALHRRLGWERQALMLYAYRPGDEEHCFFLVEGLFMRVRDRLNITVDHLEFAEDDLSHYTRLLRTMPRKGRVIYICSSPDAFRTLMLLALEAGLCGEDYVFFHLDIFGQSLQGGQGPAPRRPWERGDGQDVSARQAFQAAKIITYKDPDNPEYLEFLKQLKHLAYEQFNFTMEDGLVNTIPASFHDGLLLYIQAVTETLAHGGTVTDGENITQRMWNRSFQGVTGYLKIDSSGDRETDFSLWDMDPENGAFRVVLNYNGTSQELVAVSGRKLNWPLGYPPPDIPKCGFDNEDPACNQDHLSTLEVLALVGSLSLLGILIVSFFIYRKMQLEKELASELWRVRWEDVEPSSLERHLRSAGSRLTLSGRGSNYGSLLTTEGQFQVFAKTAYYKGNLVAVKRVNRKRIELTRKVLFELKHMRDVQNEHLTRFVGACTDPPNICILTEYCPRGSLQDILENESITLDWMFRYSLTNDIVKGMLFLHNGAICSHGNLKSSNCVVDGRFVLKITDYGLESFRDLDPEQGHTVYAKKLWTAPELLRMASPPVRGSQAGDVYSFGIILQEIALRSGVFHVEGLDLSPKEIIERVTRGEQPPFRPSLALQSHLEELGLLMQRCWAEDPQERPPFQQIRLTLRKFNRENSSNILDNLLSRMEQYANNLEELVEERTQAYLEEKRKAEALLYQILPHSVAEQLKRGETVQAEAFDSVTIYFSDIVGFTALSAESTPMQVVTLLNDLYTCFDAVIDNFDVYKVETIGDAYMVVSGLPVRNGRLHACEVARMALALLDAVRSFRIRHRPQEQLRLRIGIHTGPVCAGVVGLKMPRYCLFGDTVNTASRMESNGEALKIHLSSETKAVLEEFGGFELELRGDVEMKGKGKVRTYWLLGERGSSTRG
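Compound pre-incubated 30 min at room temperature on GloSensor-loaded HEK293 cells stably carrying hNpr1 and the pGS-40F cGMP biosensor. Stimulation uses hNppA at 0.1 nM final; luminescence is taken at baseline and 20 min post-agonist.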
HEK293 tox = Cytotoxic Profiling in HEK 293 Cell Line of Diverse Libraries Using Quantitative High-Throughput Screening; actives 6.6% (n = 94,000); Potency, µM (highest dose often 115 µM), for inactives: at the highest dose activity change, negative = cytotoxicity, most hits filed as inhibitors; HEK 293 viability, ATP luminescence (CellTiter-Glo), 48-72 h; note: nearly all actives have a fitted effect of over 60% in size
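Pintool-delivered compounds were incubated with HEK 293 cells (250 cells/well) at 37 degree Celsius for 48 or 72 hr. ATP-dependent luminescence (CellTiter-Glo) then reported remaining viable cells.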
NIH3T3 tox = Cytotoxic Profiling in NIH 3T3 Cell Line of Diverse Libraries Using Quantitative High-Throughput Screening. actives 4.3% (n = 94,000). NIH 3T3 viability, CellTiter-Glo ATP luminescence, 48-72 h. Potency, µM (top dose mostly 96.7 µM), for inactives: at the top dose activity change, negative = cytotoxicity, hits mostly inhibitors; note: nearly all actives have a fitted effect of over 55% in size
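Cytotoxicity is measured as loss of cellular ATP: NIH 3T3 cells (400/well) are exposed to compound for 48 or 72 hr at 37 °C, then CellTiter-Glo luminescence is imaged after 10 min at room temperature.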
FLuc inh = Firefly luciferase inhibition profiling of diverse chemical library using quantitative high-throughput screening. Potency, µM (highest dose often 115 µM), most hits filed as inhibitors. Luciferin 4-monooxygenase (Photinus pyralis), P08659. AID 1347043, 2019. actives 2.5% (n = 76,000). purified P. pyralis luciferase, luminescence, biochemical; note: nearly all actives have a fitted effect of over 65% in size
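Biochemical qHTS: compound (6-point titration) added to 10uM D-luciferin plus 10uM ATP in Tris acetate pH 7.5 buffer with Mg, Tween-20 and BSA, then purified enzyme at 10nM; light output imaged.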
Active calls of the source: *; i = inactive; u = inconclusive; x = not tested or not shown; [ ] = another dose, or the depositor's remark. Most compounds without a hit are left out; they make up all but 11% or so of the library. Unless noted, calls come from the whole dose curve; as a rule, active = well fitted curve in the direction sought with a large enough effect; inconclusive = small, poorly fitted or top-dose-only effect, or another doubt; inactive = no such curve, though single readings can be large; an effect the other way counts as inactive or inconclusive. % is set by controls: 0 for no effect and ±100 for the full control effect; potency is the fitted concentration of half-maximal effect.

SMILES | hNpr1 antagonist | HEK293 tox | NIH3T3 tox | FLuc inh
CN1CCC(N2CCN(C(=O)c3cc4cn(C5CC5)cc4s3)CC2)CC1 | -7.9% | i | i | i
CC(C)(C)c1cc(C[C@H]2CNCC[C@H]2CC(=O)N2CCC(Cc3ccccc3)CC2)no1 | 3.1% | 22.4µM* | 28.2µM* | i
COc1ccc(Cc2nc3nccc(-c4ccc(OC)cc4F)n3n2)cc1 | 0.8% | u | -14.5% | i
Clc1ccccc1Cc1nc(-c2ccc(OC3CCNC3)cc2)no1 (centres undefined) | 8.0% | 17.8µM* | 12.6µM* | u
COc1ccc(CCN2CCC3(C2)C(=O)N(C)C(=O)N3C)cc1 (centres undefined) | x | -10.3% | -24.2% | x
Cc1ccc([S+](=O)([O-])NCCNC(=O)c2ccc(-c3cccc(C(F)(F)F)c3)cc2)cc1 | x | -27.2% | -22.2% | x
Cc1nn(-c2ccccc2)c2c1C(C(C)C)N(C1CCCN(C(=O)C(C)(C)C)C1)C2=O (centres undefined) | x | u | -5.3% | x
CCOC(=O)[C@H]1C[C@]2(CCCCN(CCO)C2=O)N(C(=O)c2cccc(C#N)c2)[C@H]1c1ccco1 | x | -27.1% | u | x
Cc1ccc(-c2noc([C@@H]3C[C@@H](O)CN3Cc3cccnc3)n2)cc1F | u | 63.1µM* | u | u
C#CCNC(=O)[C@@H]1Cc2cn(Cc3cccnc3)c3cccc(c23)[C@H](CC(C)C)N1 | -0.8%[70.6 µM] | 56.2µM* | 79.4µM* | i
Cc1cc(C)c(CNC(=O)c2nc(-c3ccc(CN(C)C)cc3)cc3[nH]ccc23)c(=O)[nH]1 | 4.8%[70.6 µM] | u | 100µM* | u
CN1Cc2cccn2CC1CNC(=O)C1(S(=O)(=O)c2ccc(Cl)cc2)CC1 (centres undefined) | 1.4% | u | u | i
CC(C)(C)c1cc(C(=O)N2CCCC2)nn2cccc12 | x | u | 28.2µM* | x
COC[C@@H]1CCCN1Cc1cn(-c2ccccc2)nc1-c1ccc(OC)cc1F | 9.0% | u | u | u
CN1CCN(c2ccc3ncc(Nc4ccc5c(c4)OCCO5)n3n2)CC1 | -0.9%[70.6 µM] | u | u | i
Cn1ncc2c(C(=O)NC3CCC3)cc(-c3ccccc3F)nc21 | x | -22.5%[172 µM] | u | x
Cc1cc(=O)n(CC(=O)Nc2ccc(F)cc2)c(-c2ccc(F)cc2)n1 | -20.9% | u | -7.2% | i
Cc1ccn(CC(=O)N2CCCC(CCc3ccccc3C)C2)n1 (centres undefined) | 0.0% | u | u | i
COCC(=O)N1CCN(C(=O)c2nc3cccnc3n(Cc3ccc(OC)cc3)c2=O)CC1 | x | 3.6% | -10.2% | x
CCOC(=O)C1CCN(C(=O)c2ccc3nc(-c4ccnc(Cl)c4)oc3c2)CC1 | x | 100µM* | 100µM* | x
CC1(CCCCc2ccccc2)COc2ccc(C(=O)NCCc3cnc[nH]3)cc2N1 (centres undefined) | -4.3%[70.6 µM] | u | u | i
O=C(c1ccncc1)N1CCC(c2noc(COc3ccc(F)cc3)n2)CC1 | u | u | -24.4% | i
CCNC(=O)[C@@H]1C[C@H](N)CN1S(=O)(=O)c1ccc2ccccc2c1 | 11.1% | 1.4% | -10.9% | i
O=S(=O)(c1cccc(C(F)(F)F)c1)N1CCN(c2ccc3nnc(-c4ccccc4)n3n2)CC1 | x | -11.4% | -33.2% | x
O=C(c1cc(Cl)ccc1F)N1CCC[C@H]1c1nc(-c2ccc(F)cc2)no1 | -13.0% | 79.4µM* | u | i
SMILES | hNpr1 antagonist | HEK293 tox | NIH3T3 tox | FLuc inh
Cc1cccc(OCCc2noc(C3CCCN3C(=O)c3n[nH]c(=O)c4ccccc34)n2)c1 (centres undefined) | -1.6% | 39.8µM* | u | i
COc1cccc(OCc2nc3c(n2Cc2ccccc2)C(=O)N(CCOc2ccccc2)CCN3)c1 | u | 31.6µM* | 20µM* | i
Cn1ccc2c(C(=O)NCc3cnccn3)nc(-c3cccc(N4CCOCC4)c3)cc21 | 4.6%[70.6 µM] | -20.9%[172 µM] | u | i
CCCCOc1ccc(CN2C[C@@H]3C(=O)N(C)C(=O)[C@@H]3C2)cc1 | -21.1% | u | -7.7% | 28.2µM*
Cn1nc(C(=O)NC2CC2)c2c1CN(C(=O)Cc1cccc(F)c1)C2 | x | -24.3% | -27.8% | x
c1ccc(CN(Cc2ccccn2)[C@H]2C[C@H]3CCOC[C@@]3(c3ccccc3)C2)cc1 | x | 50.1µM* | u | x
COc1ncccc1-c1cc2c(ccn2CC2CCN(C)CC2)c(N2CCOCC2)n1 | -12.7%[70.6 µM] | 89.1µM* | 44.7µM* | i
CCOc1ccccc1C(=O)NC1CCN(c2cc(-c3ccc(F)cc3)[nH]n2)C1 (centres undefined) | -24.6% | u | u | i
COc1ccc(NC(=O)[C@@H]2C[C@H](c3ccc(F)cc3)N(Cc3csc(C)n3)C2)cn1 | -2.7%[70.6 µM] | u | u | i
CN(Cc1ccccc1)C(=O)CN1C(=O)COc2ccc(C(=O)COc3ccccc3F)cc21 | -1.9% | 50.1µM* | -29.6% | i
CC1(C)[C@H]2CC[C@@H](CNC(=O)c3ccncc3)[C@@H]1C2 | -17.0%[70.6 µM] | u | u | i
COC(=O)c1ccc2nc(CO[C@H]3CN(Cc4ccc(C(F)(F)F)cc4)C[C@H]3F)[nH]c2c1 | u | 50.1µM* | u | i
CN(C)C(=O)c1n[nH]c2c1CN(C(=O)c1cccc(Cl)c1)CC2 | -7.5% | -5.1% | -13.3% | i
O=C(CCc1ccnc(N2CCCC2)c1)N1CCN(c2cccc(Cl)c2)CC1 | -14.9% | 31.6µM* | u | i
Fc1ccc(-c2noc([C@@H]3Cc4nc[nH]c4CN3Cc3cccs3)n2)cc1Cl | -27.7%[70.6 µM] | u | 50.1µM* | 56.2µM*
CC(C)n1cc2cc(C(=O)NC3CCCCCC3)sc2c1 | -14.2% | u | u | i
Cc1ccccc1OCc1nc(C2CN(C(=O)Cc3cccc(F)c3)C2)no1 | -18.9% | 44.7µM* | 39.8µM* | i
COc1cccc(CN2CCOC3(CCN([S+](=O)([O-])c4c(C)noc4C)CC3)C2=O)c1 | -4.3% | -25.6% | 20µM* | i
O=C(NC1CCCN(c2cc(-c3ccccc3)[nH]n2)C1)c1c[nH]c2ccccc12 (centres undefined) | -19.5% | u | u | 39.8µM*
COC(=O)NC1CCN(Cc2cccc(-c3ccc(SC)cc3)c2)CC1 | x | u | 31.6µM* | x
CC(=O)N1CCN(c2nc3c(s2)CC(C(=O)NCc2ccc(C(C)C)cc2)CC3)CC1 (centres undefined) | u | 44.7µM* | u | i
COc1ccc(-c2nc(-c3ccccc3)nc3c2CN(C(=O)c2ccc(C(F)(F)F)cc2)CC3)cc1 | 2.5% | u | -9.1% | i
CCS(=O)(=O)N1CCCCCCNC(=O)[C@@H]2C[C@@H](C(=O)NCCc3c[nH]c4ccccc34)C[C@@H]21 | -14.0% | 35.5µM* | -12.8% | i
CCOc1ccc(NC(=O)Cn2c(N3CCc4ccccc4C3)nc(C)cc2=O)cc1 | -12.2% | 39.8µM* | 31.6µM* | i
CC(=O)NCc1nnc2n1C(C(=O)NCC(F)(F)F)CC2 (centres undefined) | x | -29.8%[172 µM] | -11.9%[138 µM] | x
